D3 ag – agonists of human D3 dopamine receptor. D3R DiscoveRx beta-arrestin cells, luminescence, 90 min. P35462. 0.58% of 410,000 active. AID 652048. max activation, %; in the data active = max activation above about 30%
Target sequence (P35462 whole entry, looked up): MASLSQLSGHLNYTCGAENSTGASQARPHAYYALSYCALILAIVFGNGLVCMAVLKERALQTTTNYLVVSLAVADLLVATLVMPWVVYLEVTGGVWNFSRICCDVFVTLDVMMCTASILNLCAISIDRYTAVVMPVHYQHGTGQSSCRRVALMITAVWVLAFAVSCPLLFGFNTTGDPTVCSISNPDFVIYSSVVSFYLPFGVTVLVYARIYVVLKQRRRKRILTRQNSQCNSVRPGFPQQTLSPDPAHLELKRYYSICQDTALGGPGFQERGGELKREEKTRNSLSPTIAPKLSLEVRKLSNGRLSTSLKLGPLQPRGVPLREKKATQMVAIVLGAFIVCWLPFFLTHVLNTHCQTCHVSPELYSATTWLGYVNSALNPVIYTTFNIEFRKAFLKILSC
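Agonist-mode cell screen: cells plated at 1500/well and incubated overnight at 37 °C, then exposed to library compounds for 90 min at 37 °C. Detection reagent was added for 30–60 min at room temperature, and luminescence was read.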
D1 antag – human D1 dopamine receptor antagonism; P21728; HEK293 TREx D1 cells, calcium flux, dopamine EC80; stronger effect = lower value; activity change, negative = inhibition, % at 10 µM; 3.2% of 360,000 active; AID 504652; in the data active = activity change below about -30%
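Antagonism measured as reduced calcium response to an EC80 dopamine addition following 180 s compound pre-read; cells were inducible HEK293 Trex D1 plated overnight at 30 C, read kinetically at 1 cycle/sec.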
D1 potentiator – enhances dopamine response at the human D1 receptor; AID 504651; potentiation, % at 10 µM; P21728; 0.036% of 360,000 active; HEK293 TREx D1 cells, calcium flux, dopamine EC20 potentiation; in the data active = potentiation above about 30%
D1 agonist – agonists of human D1 dopamine receptor. activation, % at 2 µM. 1% of 360,000 active. AID 504660. P21728. HEK293 T-REx D1 cells, calcium flux, agonist mode; in the data active = activation above about 30%
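Inducible HEK293 T-REx D1 cells, force-coupled to calcium signalling, were plated at 4000 cells/well with tetracycline and held overnight at 30 C. After no-wash calcium dye loading, compound-evoked calcium rise over 180 s flagged agonists.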
DRD3 antagonist – blocks the human D3 dopamine receptor. max response, negative = inhibition, %. 2.5% of 360,000 active. D3R cells, DiscoveRx beta-arrestin luminescence, antagonist mode; stronger effect = lower value. AID 652054; in the data active = max response below about -50%; inconclusive = no clear call, values can overlap the other calls
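Cells plated overnight at 1500 cells/well, then exposed to library compounds with dopamine controls for 90 minutes at 37 degrees C. DiscoveRx reagent added for 30–60 minutes at room temperature; luminescence read, quantitative HTS format.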
Each line names hits and unclear results; the compound was inactive in the other large screens. A selection: hits, their analogues and other compounds. The true share with any hit is near 6%.

CCOc1ccc(C2NC(=O)C(C#N)=C(S)N2c2ccc(OC)cc2)cc1OC (centres undefined)	DRD3 antagonist -68
COC(=O)c1cc(OC)c(OC)cc1NC(=S)N1CCN(Cc2ccccc2)CC1	D1 antag -31.7
Cn1c(/C(C#N)=C(\O)c2cccc(F)c2)nc2ccccc21	DRD3 antagonist -51
CCOc1ccc(CCNC(=O)c2c3c(nc4ccccc24)C(=O)N(C2CCCCC2)C3)cc1	none (no result: DRD3 antagonist)
COc1ccc(C(CNC(=O)c2ccc(OC)c(S(=O)(=O)N3CCCC3)c2)N2CCCC2)cc1 (centres undefined)	DRD3 antagonist -83
Cc1ccccc1OCc1n[nH]c(=S)n1-c1cccc(Cl)c1	none
CC(C)CC(=O)N1CCC(N2CCN(c3ccccc3)CC2)CC1	DRD3 antagonist inconclusive
COC(=O)c1cc(NC(=O)Nc2ccc3snnc3c2)cc(C(=O)OC)c1	none (no result: DRD3 antagonist)
Cc1ccc(S(=O)(=O)c2nnn3c2nc(N2CCC(C(N)=O)CC2)c2cc(Cl)ccc23)cc1C	D1 antag -33.2 (no result: DRD3 antagonist)
CCCN(CCC)C(=O)CSc1nnc2cc(C)c3ccccc3n12	none (no result: DRD3 antagonist)
COc1ccccc1N(CC(=O)NC(C)(C)C)C(=O)CCC(=O)Nc1nccs1	none
O=C(Cn1cnc2ccccc2c1=O)c1ccc(Cl)cc1	D1 antag -42
NC(=O)c1ccc(N2CCN(c3ccccc3F)CC2)c([N+](=O)[O-])c1	none
Cc1cc(C)nc(N/N=C/C2=C(O)CC(c3ccc(F)cc3)CC2=O)n1 (centres undefined)	DRD3 antagonist -121
COc1ccc2c(c1)c1c(c(=O)n(-c3ccc(C)cc3)c(=O)n1CC(=O)Nc1cc(C)ccc1C)n2C	none (no result: DRD3 antagonist)
Cc1cc(C)c(/C=C/c2onc(C)c2S(=O)(=O)N2CCC(C(=O)N(C)Cc3ccccc3)CC2)c(C)c1	none (no result: DRD3 antagonist)
Cc1ccc(CNC(=O)C2CCN(C(=O)c3cccc(Cl)c3)CC2)cc1	D1 antag -57
Cc1cc(Cl)ccc1OCc1n[nH]c(=S)n1C1CCCCC1	DRD3 antagonist -63.6
O=C(Nc1ccccc1-c1ccccc1)NC1CC2CCCC(C1)N2CCc1ccccc1 (centres undefined)	none
O=C(/C=C/c1ccc(Cl)cc1Cl)NCCSc1ccccc1	none
COc1ccc(C(=O)Oc2c(CN3CCOCC3)cc(Cl)c3cccnc23)cc1	none
O=C(Nc1ccc2nc(-c3ccco3)c(-c3ccco3)nc2c1)N1CCCC1	none (no result: D3 ag, DRD3 antagonist)
COC(=O)c1cc2oc(C)cc2n1Cc1cccc(Cl)c1	none (no result: DRD3 antagonist)
CCOc1ccc(CC(=O)Nc2c(C(=O)c3ccc(F)cc3)oc3ccc(Cl)cc23)cc1OCC	none (no result: DRD3 antagonist)
COc1ccc2c3c(c(=O)oc2c1)C1O[C@](c2ccsc2)(Cc2cc(C#N)ccc21)O3	none (no result: D3 ag, DRD3 antagonist)
CC(=O)c1ccc(OCc2cc(C(=O)N3CCC(Oc4ccccc4C)CC3)no2)cc1	D1 antag -53
COc1ccc(NC(=O)C2CCCN(S(=O)(=O)c3ccc4c(c3)CCCC(=O)N4)C2)cc1OC (centres undefined)	none (no result: DRD3 antagonist)
Cc1cccc(S(=O)(=O)Nc2cccc3c2C(=O)c2ccccc2-3)c1	D1 agonist 50
Cc1onc(-c2c(Cl)cccc2Cl)c1C(=O)NCCCN1CCOCC1	none
COCCn1c(C)cc(C2=NNC(=Nc3ccccc3)SC2)c1C	DRD3 antagonist -58
COc1ccccc1-c1noc2ncnc(Nc3cccc(C)c3C)c12	D1 antag -32
CCN1CCCC1CNC(=O)c1cc(S(N)(=O)=O)ccc1OC (centres undefined)	DRD3 antagonist -98.5 (no result: D3 ag, D1 antag, D1 potentiator, D1 agonist)
CCOc1ccc(/C=N/NC(=O)Cc2csc(Nc3cccc(C(F)(F)F)c3)n2)c(OCC)c1	D1 antag -32
CCOC(=O)N1CCN(C(=O)c2ccc(Cl)c(S(=O)(=O)N3CCCC3)c2)CC1	D1 potentiator 33.5
COc1ccc(NC(=O)NCCN2CCN(c3cc(OC)ccc3OC)CC2)cc1	none
Cc1ccc(C)c(S(=O)(=O)NCc2ccc(C(=O)N3CCCCCC3)cc2)c1	D1 antag -32
Cc1cc(=O)oc2ccc(OCC(=O)N(Cc3ccc(F)cc3)Cc3ccco3)cc12	D1 antag -42
O=C(CSc1nc2ccsc2c(=O)n1NC(=O)c1ccccc1)NCc1ccco1	none
CSc1nc2ccc(S(=O)(=O)Nc3c(C)n(C)n(-c4ccccc4)c3=O)cc2s1	D1 antag -91
COc1cccc(C(=O)NCCS(=O)(=O)N2CCCC2)c1	DRD3 antagonist -63
O=C(c1cc2ccccc2o1)N1CCN(Cc2ccc3c(c2)OCO3)CC1	DRD3 antagonist -104.4
CC(C)(C)OC(=O)N1CCC(c2c(C(=O)NCc3cccc(Cl)c3)cnn2-c2ccc(F)cc2)CC1	D1 antag -43 (no result: DRD3 antagonist)
CCOc1ccc(C(=O)Cc2ccc3oc(C(=O)O)cc3c2)c(O)c1	DRD3 antagonist -62
COc1ccccc1C(=O)N1CCN(c2cccc(C(F)(F)F)c2)CC1	none
Fc1ccc2[nH]c3c(NCc4ccccc4)ncnc3c2c1	D1 antag -40
CCSc1cc(C2C(C#N)=C(N)OC(C)=C2C(=O)OC)c(C)o1 (centres undefined)	DRD3 antagonist -67.2
CCN(C(=O)CSc1ncc(S(=O)(=O)c2ccc(C)c(Cl)c2)c(=O)[nH]1)c1cccc(C)c1	none (no result: DRD3 antagonist)
Cc1ccc(NC(=O)COC(=O)Cn2cnc3ccccc32)cc1S(=O)(=O)N(C)C	D1 antag -85
COc1ccc(CCNC(=O)c2cc3c(=O)n(C)c4cc(Cl)ccc4c3s2)cc1OC	none (no result: DRD3 antagonist)
O=C(CN1CCC(C(O)(c2ccccc2)c2ccccc2)CC1)Nc1cc(Cl)ccc1Cl	none
O=C(CN1C2CCCC1CC(NC(=O)C1CCCCC1)C2)NCc1ccc(F)cc1 (centres undefined)	none
Cn1c(C(=O)NCCN2CCOCC2)cc2c(=O)n(C)c3ccccc3c21	none (no result: D1 potentiator)
CC1C(=O)N2CCCc3cc(S(=O)(=O)Nc4ccc(Br)cc4F)cc1c32 (centres undefined)	D1 antag -30 (no result: DRD3 antagonist)
CCNc1nc(CN2CCCCC2)nc2scc(-c3ccccc3)c12	D1 antag -37.6
COc1ccc(-c2cn3nc(N4CCCC(C(=O)Nc5cccc(OC)c5)C4)sc3n2)cc1 (centres undefined)	none (no result: DRD3 antagonist)
Oc1cccc(Nc2nc(O)c(/C=C3\C=Nc4ccccc43)s2)c1	D1 agonist 34, DRD3 antagonist inconclusive
CCN(CC)CCCNC(=O)c1ccc2c(c1)N(Cc1c(F)cccc1Cl)C(=O)c1ccccc1S2	D1 agonist 44.9 (no result: DRD3 antagonist)
O=C(c1ccco1)N1CCN(c2ccc(F)cc2)CC1	none
Cc1nc2cccnc2n1C1CCN(S(=O)(=O)c2ccc(C(C)C)cc2)CC1	D1 agonist 39 (no result: DRD3 antagonist)
COc1ccc(/C=C(\NC(=O)c2ccc(OC)cc2)C(=O)NC(CCSC)C(=O)O)cc1 (centres undefined)	none
CCC(C)NCCOCCOc1ccc(Cl)c(C)c1C (centres undefined)	D1 agonist 33.9, DRD3 antagonist -64.0

Assay outcomes (PubChem BioAssay)
